Assay results published in PubChem BioAssay (NCATS).
Where “and” joins values, the source holds several entries; their conditions need not be identical. Equal entries are not always repeated. Results filed as inconclusive are left out. Calls of active or inactive are those of the source. Unless noted, the call rests on the fitted dose curve; in most records, active means well fitted curve in the direction sought with a large enough effect; inconclusive means small, poorly fitted or top-dose-only effect, or another doubt; inactive means no such curve, though single readings can be large; an effect the other way counts as inactive or inconclusive.

What was measured:
C33A = assay: Primary qHTS to identify gynecologic anti-cancer compounds using libraries of approved drugs and bioactive compounds (AID 1345084); settings: Gynecologic cancer cell panel viability, ATPlite luminescence, 48 h; series mostly up to 57.5 µM; further: on the % scale 0 is the no-effect control and ±100 the full control effect; nearly all actives have a fitted effect of over 55% in size
Procedure, shortened: (§1)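 In this quantitative HTS, cell killing is estimated from loss of ATP-dependent luciferase light. Cells see five compound concentrations over a 48 h exposure.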

CAOV3 = assay: as above; settings: Gynecologic cancer cell panel viability, ATPlite luminescence, 48 h; series mostly up to 57.5 µM
Procedure, shortened: as §1

CASKI = assay: as above; settings: Gynecologic cancer cell panel viability, ATPlite luminescence, 48 h; series mostly up to 57.5 µM
Procedure, shortened: as §1

Es-2 = assay: as above; settings: Gynecologic cancer cell panel viability, ATPlite luminescence, 48 h; series mostly up to 57.5 µM
Procedure, shortened: as §1

HeLa = assay: as above; settings: Gynecologic cancer cell panel viability, ATPlite luminescence, 48 h; series mostly up to 57.5 µM
Procedure, shortened: as §1

Hek293T = assay: as above; settings: Gynecologic cancer cell panel viability, ATPlite luminescence, 48 h, control line for the selectivity index; series mostly up to 57.5 µM
Procedure, shortened: as §1

JEG-3 = assay: as above; settings: Gynecologic cancer cell panel viability, ATPlite luminescence, 48 h; series mostly up to 57.5 µM
Procedure, shortened: as §1

OV90 = assay: as above; settings: Gynecologic cancer cell panel viability, ATPlite luminescence, 48 h; series mostly up to 57.5 µM
Procedure, shortened: as §1

PA-1 = assay: as above; settings: Gynecologic cancer cell panel viability, ATPlite luminescence, 48 h; series mostly up to 57.5 µM
Procedure, shortened: as §1

SKOV3 = assay: as above; settings: Gynecologic cancer cell panel viability, ATPlite luminescence, 48 h; series mostly up to 57.5 µM
Procedure, shortened: as §1

Tov-21-G = assay: as above; settings: Gynecologic cancer cell panel viability, ATPlite luminescence, 48 h; series mostly up to 57.5 µM
Procedure, shortened: as §1

Tov112D = assay: as above; settings: Gynecologic cancer cell panel viability, ATPlite luminescence, 48 h; series mostly up to 57.5 µM
Procedure, shortened: as §1

[1] = Drug repurposing screens with cells derived from glioblastoma tumor samples (AID 1345199); settings: GBM patient neurospheres viability, ATP luminescence, 48 h; further: on the % scale 0 is the no-effect control and ±100 the full control effect; nearly all actives have a fitted effect of over 40% in size
Procedure, shortened: (§2)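 Primary testing used CD133+ neurospheres from four GBM patients, seven concentrations, 48 h exposure and ATP-based viability; confirmation added three slower-growing patient lines.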

astro = assay: as above; settings: viability, ATP luminescence, 48 h; series mostly up to 45.9 µM
Procedure, shortened: as §2

[2] = biological target: Nuclear receptor subfamily 1 group I member 2 (Rattus norvegicus) (UniProt Q9R1A7); assay: qHTS assay for small molecule activators of the rat pregnane X receptor (rPXR) signaling pathway (AID 651751; call rule not given here; further: 0% is about no effect); settings: rPXR reporter cells, luciferase (One-Glo), 24 h
Nuclear receptor subfamily 1 group I member 2 (Rattus norvegicus), sequence (Q9R1A7 whole entry, looked up): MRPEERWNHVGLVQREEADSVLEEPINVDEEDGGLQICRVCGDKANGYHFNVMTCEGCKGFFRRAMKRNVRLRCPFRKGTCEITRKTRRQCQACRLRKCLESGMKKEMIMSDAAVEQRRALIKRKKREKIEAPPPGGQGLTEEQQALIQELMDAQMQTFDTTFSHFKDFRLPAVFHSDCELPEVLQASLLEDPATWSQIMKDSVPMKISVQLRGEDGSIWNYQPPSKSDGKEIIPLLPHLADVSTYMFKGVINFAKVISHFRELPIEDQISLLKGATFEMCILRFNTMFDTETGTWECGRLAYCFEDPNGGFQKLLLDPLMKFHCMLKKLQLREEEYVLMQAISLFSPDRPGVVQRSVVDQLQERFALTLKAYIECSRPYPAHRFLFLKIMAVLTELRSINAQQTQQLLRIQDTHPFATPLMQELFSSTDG

[3] = qHTS assay for small molecule activators of the human pregnane X receptor (PXR) signaling pathway (AID 720659; call rule not given here; further: 0% is about no effect)
[4] = at 45.9 µM (top of the series), tumour line B
[5] = at 45.9 µM (top of the series), tumour line D
[6] = at 46 µM (top of the series), tumour line A
[7] = at 46.1 µM (top of the series), tumour line C

O=C(O)c1ccccc1C(=O)Nc1ccc(S(=O)(=O)Nc2nccs2)cc1
inactive: outcome (C33A) | outcome (CAOV3) | outcome (CASKI) | outcome (Es-2) | outcome (HeLa) | outcome (Hek293T) | outcome (JEG-3) | Potency (OV90) | outcome (PA-1) | outcome (SKOV3) | outcome (Tov-21-G) | outcome (Tov112D) | activity, negative = cell killing [1, 4] -6.87% | activity, negative = cell killing [1, 5] -3.34% | activity, negative = cell killing [1, 6] -31.1% | activity, negative = cell killing [1, 7] 1.95% | outcome (astro)

Cc1c(N(C)C)c(=O)n(-c2ccccc2)n1C
inactive: outcome (C33A) | outcome (CAOV3) | outcome (CASKI) | outcome (Es-2) | outcome (HeLa) | outcome (Hek293T) | outcome (JEG-3) | Potency (OV90) | outcome (PA-1) | outcome (SKOV3) | outcome (Tov-21-G) | outcome (Tov112D) | activity, negative = cell killing [1, 4] -5.14% | activity, negative = cell killing [1, 5] -8.5% | activity, negative = cell killing [1, 6] -17.7% | activity, negative = cell killing [1, 7] -17.7% | outcome (astro) | max response [2] -0.504% and 0.241% | outcome [3]

N[C@@H](Cc1ccc(O)cc1)C(=O)O
inactive: activity change, negative = cytotoxicity (C33A) 3.53% [at 11.6 µM] | activity change, negative = cytotoxicity (CAOV3) -13.2% [at 11.6 µM] | activity change, negative = cytotoxicity (CASKI) 0.958% [at 11.6 µM] | activity change, negative = cytotoxicity (Es-2) -4.06% [at 11.6 µM] | activity change, negative = cytotoxicity (HeLa) 11.2% [at 11.6 µM] | activity change, negative = cytotoxicity (Hek293T) 11.5% [at 11.6 µM] | activity change, negative = cytotoxicity (JEG-3) 4.09% [at 11.6 µM] | activity change, negative = cytotoxicity (OV90) 9.24% [at 11.6 µM] | activity change, negative = cytotoxicity (PA-1) 1.05% [at 11.6 µM] | activity change, negative = cytotoxicity (SKOV3) -0.073% [at 11.6 µM] | activity change, negative = cytotoxicity (Tov-21-G) 5.15% [at 11.6 µM] | activity change, negative = cytotoxicity (Tov112D) 8.21% [at 11.6 µM] | activity, negative = cell killing [1, 4] -2.51% | activity, negative = cell killing [1, 5] -14.6% | activity, negative = cell killing [1, 6] -11% | activity, negative = cell killing [1, 7] 37.9% | outcome (astro)

NS(=O)(=O)c1cc2c(cc1C(F)(F)F)NCNS2(=O)=O
inactive: outcome (C33A) | outcome (CAOV3) | outcome (CASKI) | outcome (Es-2) | outcome (HeLa) | outcome (Hek293T) | outcome (JEG-3) | Potency (OV90) | outcome (PA-1) | outcome (SKOV3) | outcome (Tov-21-G) | outcome (Tov112D) | activity, negative = cell killing ([1]; at 20 µM (top of the series), tumour line C) -8.4% | activity, negative = cell killing ([1]; at 21.2 µM (top of the series), tumour line B) 8.4% | activity, negative = cell killing ([1]; at 21.2 µM (top of the series), tumour line D) -16.1% | activity, negative = cell killing ([1]; at 21.3 µM (top of the series), tumour line A) -5.19% | outcome (astro)

CN1C(=O)CC(c2ccccc2)C1=O (stereo not drawn)
inactive: outcome (C33A) | outcome (CAOV3) | outcome (CASKI) | outcome (Es-2) | outcome (HeLa) | outcome (Hek293T) | outcome (JEG-3) | Potency (OV90) | outcome (PA-1) | outcome (SKOV3) | outcome (Tov-21-G) | outcome (Tov112D) | activity, negative = cell killing [1, 4] 3.75% | activity, negative = cell killing [1, 5] 1.43% | activity, negative = cell killing [1, 6] 1.73% | activity, negative = cell killing [1, 7] -11.6% | outcome (astro)

CC(=O)OCC(COC(C)=O)OC(C)=O
inactive: outcome (C33A) | outcome (CAOV3) | outcome (CASKI) | outcome (Es-2) | outcome (HeLa) | outcome (Hek293T) | outcome (JEG-3) | Potency (OV90) | outcome (PA-1) | outcome (SKOV3) | outcome (Tov-21-G) | outcome (Tov112D) | activity, negative = cell killing [1, 4] 7.15% | activity, negative = cell killing [1, 5] 15.4% | activity, negative = cell killing [1, 6] -13.4% | activity, negative = cell killing [1, 7] 1.43% | outcome (astro) | max response [2] -2.17% and 2.63% | outcome [3]

O=C(Cn1ccnc1[N+](=O)[O-])NCCO
inactive: outcome (C33A) | outcome (CAOV3) | outcome (CASKI) | outcome (Es-2) | outcome (HeLa) | outcome (Hek293T) | outcome (JEG-3) | Potency (OV90) | outcome (PA-1) | outcome (SKOV3) | outcome (Tov-21-G) | outcome (Tov112D) | activity, negative = cell killing [1, 4] -12.6% | activity, negative = cell killing [1, 5] -6.24% | activity, negative = cell killing [1, 6] -16.3% | activity, negative = cell killing [1, 7] -12.1% | outcome (astro)

COc1ccccc1Oc1c(NS(=O)(=O)c2ccc(C(C)(C)C)cc2)nc(-c2ncccn2)nc1OCCO
inactive: outcome (C33A) | outcome (CAOV3) | outcome (CASKI) | outcome (Es-2) | outcome (HeLa) | outcome (Hek293T) | outcome (JEG-3) | Potency (OV90) | outcome (PA-1) | outcome (SKOV3) | outcome (Tov-21-G) | outcome (Tov112D) | activity, negative = cell killing [1, 4] -11.9% | activity, negative = cell killing [1, 5] -7.18% | activity, negative = cell killing [1, 6] -57.2% | activity, negative = cell killing [1, 7] -29.9% | outcome (astro)

Cc1c(C)c2c(c(C)c1OC(=O)c1cccnc1)CC[C@@](C)(CCC[C@H](C)CCC[C@H](C)CCCC(C)C)O2
inactive: outcome (C33A) | outcome (CAOV3) | outcome (CASKI) | outcome (Es-2) | outcome (HeLa) | outcome (Hek293T) | outcome (JEG-3) | Potency (OV90) | outcome (PA-1) | outcome (SKOV3) | outcome (Tov-21-G) | outcome (Tov112D) | activity, negative = cell killing [1, 4] -11.4% | activity, negative = cell killing [1, 5] -0.0875% | activity, negative = cell killing [1, 6] -9.82% | activity, negative = cell killing [1, 7] -12.2% | outcome (astro)

CCCCCC(N)=O
inactive: outcome (C33A) | outcome (CAOV3) | outcome (CASKI) | outcome (Es-2) | outcome (HeLa) | outcome (Hek293T) | outcome (JEG-3) | Potency (OV90) | outcome (PA-1) | outcome (SKOV3) | outcome (Tov-21-G) | outcome (Tov112D) | activity, negative = cell killing [1, 4] -6.65% | activity, negative = cell killing [1, 5] -23.8% | activity, negative = cell killing [1, 6] -18.7% | activity, negative = cell killing [1, 7] -14.8% | outcome (astro) | max response [2] 8.83% | outcome [3]

CC(O)CCCCn1c(=O)c2c(ncn2C)n(C)c1=O (stereo not drawn)
inactive: outcome (C33A) | outcome (CAOV3) | outcome (CASKI) | outcome (Es-2) | outcome (HeLa) | outcome (Hek293T) | outcome (JEG-3) | Potency (OV90) | outcome (PA-1) | outcome (SKOV3) | outcome (Tov-21-G) | outcome (Tov112D) | activity, negative = cell killing [1, 4] -11.9% | activity, negative = cell killing [1, 5] -16.4% | activity, negative = cell killing [1, 6] -31.9% | activity, negative = cell killing [1, 7] -1.44% | outcome (astro)

O=C(O)c1ccccc1OP(=O)(O)O
inactive: outcome (C33A) | outcome (CAOV3) | outcome (CASKI) | outcome (Es-2) | outcome (HeLa) | outcome (Hek293T) | outcome (JEG-3) | Potency (OV90) | outcome (PA-1) | outcome (SKOV3) | outcome (Tov-21-G) | outcome (Tov112D) | activity, negative = cell killing [1, 4] -8.79% | activity, negative = cell killing [1, 5] 13.5% | activity, negative = cell killing [1, 6] -28.4% | activity, negative = cell killing [1, 7] -24.8% | outcome (astro)

CC1CC(OC(=O)c2ccccc2O)CC(C)(C)C1 (stereo not drawn)
inactive: outcome (C33A) | outcome (CAOV3) | outcome (CASKI) | outcome (Es-2) | outcome (HeLa) | outcome (Hek293T) | outcome (JEG-3) | Potency (OV90) | outcome (PA-1) | outcome (SKOV3) | outcome (Tov-21-G) | outcome (Tov112D) | activity, negative = cell killing [1, 4] -18.3% | activity, negative = cell killing [1, 5] -10.1% | activity, negative = cell killing [1, 6] -28.9% | activity, negative = cell killing [1, 7] 1.33% | outcome (astro) | max response [2] 5.1%
